Screening results (PubChem)
Most compounds without a hit are left out; they make up all but 1.1% or so of the library.
IP6K1 inh = Primary qHTS assay for small molecule inhibitors of Inositol hexaphosphate kinase 1 (IP6K1); Inositol hexakisphosphate kinase 1 (Homo sapiens), Q92551; IP6K1 kinase, ADP-Glo luminescence, 2 h; stronger effect = lower value; activity change, % (series mostly up to about 58 µM); hit rate 0.81% among 140,000; AID 1645851, 2021; in the data active = activity change below about -25%
Target sequence (Q92551 whole entry, looked up): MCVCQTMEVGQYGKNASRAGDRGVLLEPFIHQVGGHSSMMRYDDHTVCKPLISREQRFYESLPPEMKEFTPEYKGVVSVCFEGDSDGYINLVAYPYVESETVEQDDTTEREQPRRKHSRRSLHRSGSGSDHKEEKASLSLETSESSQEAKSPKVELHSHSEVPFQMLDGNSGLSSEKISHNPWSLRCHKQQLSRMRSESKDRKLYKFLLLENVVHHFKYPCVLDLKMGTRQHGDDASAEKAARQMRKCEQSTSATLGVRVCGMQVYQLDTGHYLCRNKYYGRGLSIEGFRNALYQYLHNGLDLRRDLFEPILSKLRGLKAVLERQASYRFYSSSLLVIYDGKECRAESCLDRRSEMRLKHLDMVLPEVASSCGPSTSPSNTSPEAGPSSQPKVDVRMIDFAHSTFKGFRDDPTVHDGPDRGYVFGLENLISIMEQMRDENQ
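ADP-Glo luminescence measures ADP made by human IP6K1 during a 2 h RT reaction with ATP/IP6 (mix at 1.3 mM/130 uM); top library doses 57.5 and 19.1 uM final.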
SNCA expr inh = Primary qHTS assay for inhibitors of alpha-synuclein gene (SNCA) expression | hit rate 0.17% among 140,000 | Potency, µM (series often up to 57.2 µM), inactives show top-dose activity change, negative = inhibition, actives largely listed as inhibitors | HEK-293 SNCA-luciferase knock-in, luminescence, 24 h;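 also: potency is read from the fitted curve at half-maximal effect; plate controls were DMSO cells for no effect and cell-free wells for full effect; nearly all actives have a fitted effect of over 45% in size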
SNCA viab count = GF-AFC viability counterscreen for inhibitors of alpha-synuclein gene (SNCA) expression. AID 1671193, 2021. HEK-293-SNCA-luc viability, GF-AFC fluorescence, 24 h. hit rate 0.12% among 150,000. Potency, µM (highest dose often 57.1 µM), for inactives: at the highest dose activity change, negative = cytotoxicity, most hits filed as cytotoxic;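 also: potency is read from the fitted curve at half-maximal effect; 0% = DMSO-treated cells and -100% = medium-only wells without cells; nearly all actives have a fitted effect of over 30% in size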
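HEK-293-SNCA-luc cells (1500/well) plated 24 h, then exposed 24 h to a dilution series; GF-AFC added 30 min at 37C, fluorescence 405/540 nm; normalised to medium-only and DMSO wells, Hill fit.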
GPT2 inhibitor = Primary qHTS assay for inhibitors of Glutamate pyruvate transaminase 2 (GPT2); Recombinant GPT2, coupled pyruvate oxidase/HRP Amplex Red fluorescence; Potency, µM (top dose mostly 57.7 µM), inactives show top-dose activity change, negative = inhibition, hits mostly inhibitors; hit rate 0.25% among 100,000; AID 1671188, 2021; also: potency is read from the fitted curve at half-maximal effect; nearly all actives have a fitted effect of over 60% in size
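Inhibition is scored from Amplex Red fluorescence generated when pyruvate oxidase and HRP act on pyruvate released by GPT2. Reactions contain 10ng/uL enzyme, 250uM a-KG and 2mM L-alanine and run 30 min at room temperature.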
IP6K1 inh cnf = Confirmatory qHTS assay for small molecule inhibitors of Inositol hexaphosphate kinase 1 (IP6K1); shares compounds with IP6K1 inh; recombinant IP6K1 kinase, ADP-Glo luminescence, 2 h; Potency, µM (highest dose often 49 µM), without a hit: top-dose activity change, negative = inhibition, hits mostly inhibitors; hit rate 13% among 1,200; AID 1645852, 2021; also: potency is read from the fitted curve at half-maximal effect; nearly all actives have a fitted effect of over 65% in size
* marks the source's active call; other numbers are inactive results; ! = not active in a repeat; [ ] = remark or other dose. Unless noted, calls follow the shape of the dose curve; as a rule, active = well fitted curve in the direction sought with a large enough effect; inconclusive = small, poorly fitted or top-dose-only effect, or another doubt; inactive = no such curve, though single readings can be large; an effect the other way counts as inactive or inconclusive. Unless noted, % is scaled to controls: 0 for no effect and ±100 for the full control effect.

CN(C)CC(=O)N1Cc2ccccc2CC2(CCN(CC3CCNCC3)C2)C1 (stereo unspecified) was read as IP6K1 inh -27*, SNCA expr inh -5%, SNCA viab count 1%, GPT2 inhibitor inactive and IP6K1 inh cnf inconclusive.
Cc1nn(-c2ccccc2)c2sc(C(=O)Nc3cccc(O)c3)cc12 was read as IP6K1 inh -27*, SNCA expr inh inconclusive, SNCA viab count inconclusive and IP6K1 inh cnf inconclusive.
For Cc1cccc(-n2nnnc2S(C)(=O)=O)c1 the results were IP6K1 inh 3, SNCA expr inh inconclusive and SNCA viab count 22µM*.
Screening COc1cc2c(-c3ccccc3)c(C)oc2cc1CN1CCC2(CC1)C(=O)N(C(C)C)C(=O)N2C returned IP6K1 inh -10, SNCA expr inh inconclusive, SNCA viab count 8% and GPT2 inhibitor -3%.
`COc1cc(SC)ccc1C(=O)Nc1ccc(S(=O)(=O)Nc2nccc(C)n2)cc1` gave IP6K1 inh 1, SNCA expr inh 31% and SNCA viab count 2%.
For CC(C)C[C@H](NC(=O)[C@H](CCc1ccccc1)NC(=O)CN1CCOCC1)C(=O)N[C@@H](Cc1ccccc1)C(=O)N[C@@H](CC(C)C)C(=O)[C@@]1(C)CO1 the results were IP6K1 inh -1, SNCA expr inh 0.12µM*!, SNCA viab count inconclusive and GPT2 inhibitor inactive.
For O=C(NCc1cccc(Cl)c1)c1ccc2nnc(-c3ccc(Cl)cc3)n2c1 the results were IP6K1 inh 7, SNCA expr inh -3%, SNCA viab count -1% and GPT2 inhibitor inactive.
`O=C(NCc1cccs1)c1ccc2c(c1)sc1nc(-c3ccccc3)cn12` gave IP6K1 inh -25*, SNCA expr inh 143%, SNCA viab count -16% and IP6K1 inh cnf inconclusive.
C=CCCC(=O)N1CCC2(CC1)[C@@H](C(=O)OCC)[C@@H](O)C(=O)N2C was read as IP6K1 inh 15.
Screening O=C(CSc1nnc(-c2ccc(Cl)cc2)o1)Nc1ccc(F)cc1 returned IP6K1 inh 1, SNCA expr inh 147% and SNCA viab count 2%.
For CC(C)NC(=O)N1CCCC1c1noc(CCC(=O)NCCC2CCN(C(C)C)CC2)n1 (stereo unspecified) the results were IP6K1 inh 16, SNCA expr inh 15%, SNCA viab count -3% and GPT2 inhibitor 3%.
CN(CCO)C[C@@H]1CN(C(=O)c2ccc3c(c2)CCC3)C[C@@H]1CO was read as IP6K1 inh 1, SNCA expr inh -13%, SNCA viab count -15% and GPT2 inhibitor 2%.
Screening O=C(CN1C(=O)NC2(CCCCC2)C1=O)Nc1ccc2c(c1)OCCO2 returned IP6K1 inh 7, SNCA expr inh 21%, SNCA viab count 8% and GPT2 inhibitor 5%.
For CC(C)c1ccc(-c2cc(=O)c3ccccc3o2)cc1 the results were IP6K1 inh -78*, SNCA viab count -9%, GPT2 inhibitor inactive and IP6K1 inh cnf 3.3µM*.
CCc1cccc(CC)c1N(COC)C(=O)Cn1c(C)nc2ccccc21 was read as IP6K1 inh -33*, SNCA expr inh inconclusive, SNCA viab count -26% and IP6K1 inh cnf 13%.
For CN1C(=O)C(c2ccccc2)CC12CCN(Cc1ccc(C#N)cc1)CC2 (stereo unspecified) the results were IP6K1 inh 1, SNCA expr inh -15%, SNCA viab count -3% and GPT2 inhibitor -8%.
`Cc1ccc(CN(Cc2ccco2)C(=O)c2oc3ccc(C)cc3c2C)cc1` gave IP6K1 inh -12, SNCA expr inh 20% and SNCA viab count 21%.
Screening O=C(c1ccc(Cl)cc1)N1CCC2(CC1)C(=O)NCN2Cc1ccccc1 returned IP6K1 inh 9, SNCA expr inh 2%, SNCA viab count 8% and GPT2 inhibitor -2%.
